Measurements from PubChem BioAssay AID1159580 (chemical genetic matrix, 2015).
The campaign covered roughly 5,500 compounds. About 2,000 (36%) were called active. Not shown: some 18% with an inconclusive outcome. No stated cut-off is given here; in the data, active means normalized growth mostly below about 0.91 (no sharp cut-off); inconclusive means no clear call, values can overlap the other calls; inactive means mostly above about 0.92. The list shows a part of the results.

Assay: chemical genetic growth profiling, strain panel (AID 1159580);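 further: tested at 20 µM; growth read once vehicle control cultures reached saturation at 30 °C; 1 = growth at the plate median or of vehicle wells; lower values mean less growth of the strain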
Conditions: growth OD

Measured: normalized growth

COc1ccc(C[C@H](N)C(=O)N[C@@H]2[C@@H](CO)OC(n3cnc4c(N(C)C)ncnc43)[C@@H]2O)cc1 (some centres not stated)
inactive: S. cerevisiae deletion strains, locus YJR075W, strain HOC1, active compounds read low 0.997 | S. cerevisiae deletion strains, locus YKL009W, strain mrt4, active compounds read low 1.03 | S. cerevisiae deletion strains, locus YKL068W, active compounds read low 1.02 | S. cerevisiae deletion strains, locus YKL085W, strain MDH1 (second series), active compounds read low 1.01 | S. cerevisiae deletion strains, locus YKL085W, strain MDH1, active compounds read low 1.01 | S. cerevisiae deletion strains, locus YKL160W, strain elf1, active compounds read low 0.993 | S. cerevisiae deletion strains, locus YKL190W, strain CNB1, active compounds read low 1 | S. cerevisiae deletion strains, locus YKR001C, strain vps1, active compounds read low 1.02 | S. cerevisiae deletion strains, locus YKR026C, strain gcn3, active compounds read low 1 | S. cerevisiae deletion strains, locus YKR091W, strain srl3, active compounds read low 1.02 | S. cerevisiae deletion strains, locus YLL001W, strain dnm1, active compounds read low 0.961 | S. cerevisiae deletion strains, locus YLL026W, active compounds read low 0.987 | S. cerevisiae deletion strains, locus YLL041C, strain sdh2, active compounds read low 1 | S. cerevisiae deletion strains, locus YLR027C, strain aat2, active compounds read low 0.997 | S. cerevisiae deletion strains, locus YLR039C, strain RIC1, active compounds read low 1.04 | S. cerevisiae deletion strains, locus YLR058C, strain SHM2, active compounds read low 1.01 | S. cerevisiae deletion strains, locus YLR102C, strain apc9, active compounds read low 1.01 | S. cerevisiae deletion strains, locus YLR113W, strain HOG1, active compounds read low 0.989 | S. cerevisiae deletion strains, locus YLR221C, strain rsa3, active compounds read low 0.991 | S. cerevisiae deletion strains, locus YLR258W, strain gsy2, active compounds read low 1 | S. cerevisiae deletion strains, locus YLR262C, strain YPT6 (second series), active compounds read low 1.01 | S. cerevisiae deletion strains, locus YLR262C, strain YPT6, active compounds read low 1.04 | S. cerevisiae deletion strains, locus YLR268W, strain sec22, active compounds read low 1.01 | S. cerevisiae deletion strains, locus YLR320W, strain mms22, active compounds read low 1 | S. cerevisiae deletion strains, locus YLR330W, strain CHS5, active compounds read low 1.01 | S. cerevisiae deletion strains, locus YLR342W, strain FKS1 (second series), active compounds read low 0.992 | S. cerevisiae deletion strains, locus YLR342W, strain FKS1, active compounds read low 0.996 | S. cerevisiae deletion strains, locus YLR357W, strain rsc2, active compounds read low 1.01 | S. cerevisiae deletion strains, locus YLR370C, strain arc18, active compounds read low 0.985 | S. cerevisiae deletion strains, locus YLR371W, strain rom2, active compounds read low 1.02 | S. cerevisiae deletion strains, locus YLR384C, strain iki3, active compounds read low 0.979 | S. cerevisiae deletion strains, locus YLR418C, strain cdc73, active compounds read low 0.988 | S. cerevisiae deletion strains, locus YML016C, strain PPZ1, active compounds read low 1.01 | S. cerevisiae deletion strains, locus YML032C, strain rad52, active compounds read low 1.03 | S. cerevisiae deletion strains, locus YML120C, strain ndi1, active compounds read low 0.996 | S. cerevisiae deletion strains, locus YML124C, strain tub3, active compounds read low 1.02 | S. cerevisiae deletion strains, locus YMR058W, strain fet3, active compounds read low 1 | S. cerevisiae deletion strains, locus YMR078C, strain ctf18, active compounds read low 1.02 | S. cerevisiae deletion strains, locus YMR125W, strain sto1, active compounds read low 1.01 | S. cerevisiae deletion strains, locus YMR129W, active compounds read low 0.995 | S. cerevisiae deletion strains, locus YMR205C, strain PFK2, active compounds read low 1 | S. cerevisiae deletion strains, locus YMR223W, strain ubp8, active compounds read low 1.03 | S. cerevisiae deletion strains, locus YMR231W, strain pep5, active compounds read low 0.987 | S. cerevisiae deletion strains, locus YMR263W, strain SAP30, active compounds read low 1 | S. cerevisiae deletion strains, locus YMR307W, strain GAS1, active compounds read low 1.06 | S. cerevisiae deletion strains, locus YNL067W, strain RPL9B, active compounds read low 1 | S. cerevisiae deletion strains, locus YNL071W, strain lat1, active compounds read low 1.01 | S. cerevisiae deletion strains, locus YNL128W, strain TEP1, active compounds read low 1.01 | S. cerevisiae deletion strains, locus YNL153C, strain GIM3, active compounds read low 0.988 | S. cerevisiae deletion strains, locus YNL183C, strain NPR1, active compounds read low 0.935 | S. cerevisiae deletion strains, locus YNL209W, strain ssb2, active compounds read low 0.996 | S. cerevisiae deletion strains, locus YNL233W, strain BNI4, active compounds read low 1 | S. cerevisiae deletion strains, locus YNL248C, strain rpa49, active compounds read low 1.01 | S. cerevisiae deletion strains, locus YNL250W, strain rad50, active compounds read low 1.04 | S. cerevisiae deletion strains, locus YNL271C, strain bni1, active compounds read low 1.01 | S. cerevisiae deletion strains, locus YNL298W, strain CLA4, active compounds read low 1.01 | S. cerevisiae deletion strains, locus YNL307C, strain MCK1, active compounds read low 1.04 | S. cerevisiae deletion strains, locus YNL322C, strain KRE1 (second series), active compounds read low 0.994 | S. cerevisiae deletion strains, locus YNL322C, strain KRE1, active compounds read low 1.01 | S. cerevisiae deletion strains, locus YNR049C, strain mso1, active compounds read low 0.987 | S. cerevisiae deletion strains, locus YNR052C, strain pop2, active compounds read low 1.02 | S. cerevisiae deletion strains, locus YOL006C, strain TOP1, active compounds read low 1.02 | S. cerevisiae deletion strains, locus YOL012C, strain htz1 0.862 | S. cerevisiae deletion strains, locus YOL147C, strain pex11, active compounds read low 1.02 | S. cerevisiae deletion strains, locus YOR001W, strain rrp6, active compounds read low 0.988 | S. cerevisiae deletion strains, locus YOR061W, strain CKA2, active compounds read low 1.01 | S. cerevisiae deletion strains, locus YOR069W, strain VPS5, active compounds read low 0.996 | S. cerevisiae deletion strains, locus YOR070C, strain gyp1, active compounds read low 0.984 | S. cerevisiae deletion strains, locus YOR080W, strain dia2, active compounds read low 0.992 | S. cerevisiae deletion strains, locus YOR083W, strain WHI5, active compounds read low 1.02 | S. cerevisiae deletion strains, locus YOR106W, strain vam3, active compounds read low 0.984 | S. cerevisiae deletion strains, locus YOR136W, strain idh2, active compounds read low 1.02 | S. cerevisiae deletion strains, locus YOR144C, strain elg1, active compounds read low 1.01 | S. cerevisiae deletion strains, locus YOR184W, strain ser1, active compounds read low 1.04 | S. cerevisiae deletion strains, locus YOR231W, strain MKK1, active compounds read low 0.961 | S. cerevisiae deletion strains, locus YOR265W, strain rbl2, active compounds read low 0.991 | S. cerevisiae deletion strains, locus YOR270C, strain vph1, active compounds read low 0.993 | S. cerevisiae deletion strains, locus YOR290C, strain snf2, active compounds read low 1 | S. cerevisiae deletion strains, locus YOR316C, strain cot1, active compounds read low 1.02 | S. cerevisiae deletion strains, locus YPL051W, strain arl3, active compounds read low 0.976 | S. cerevisiae deletion strains, locus YPL055C, strain LGE1, active compounds read low 1 | S. cerevisiae deletion strains, locus YPL078C, strain atp4, active compounds read low 0.972 | S. cerevisiae deletion strains, locus YPL106C, strain sse1, active compounds read low 0.996 | S. cerevisiae deletion strains, locus YPL240C, strain hsp82, active compounds read low 0.986 | S. cerevisiae deletion strains, locus YPL241C, strain CIN2, active compounds read low 1 | S. cerevisiae deletion strains, locus YPL256C, strain CLN2, active compounds read low 0.965 | S. cerevisiae deletion strains, locus YPR119W, strain clb2, active compounds read low 1.01 | S. cerevisiae deletion strains, locus YPR141C, strain kar3, active compounds read low 1.03 | S. cerevisiae deletion strains, locus YPR163C, strain tif3, active compounds read low 1.02 | S. cerevisiae deletion strains, locus YPR167C, strain met16, active compounds read low 1.02 | S. cerevisiae deletion strains, strain wtn01, active compounds read low 0.986 | S. cerevisiae strains, strain wild type, active compounds read low 1.01
